Reference: PubChem BioAssay (NCATS)
Records with an inconclusive call do not appear. Where a call stands in place of a potency, no number is given. Unmarked numbers belong to inactive results. Calls of active or inactive are those of the source. The call rests on the fitted dose curve; in most records, active means well fitted curve in the direction sought with a large enough effect; inconclusive means small, poorly fitted or top-dose-only effect, or another doubt; inactive means no such curve, though single readings can be large; an effect the other way counts as inactive or inconclusive.

Assays:
[1] = target: Rap guanine nucleotide exchange factor 3 (Homo sapiens) (UniProt O95398); assay: Confirmatory qHTS for antagonist of cAMP-regulated guanine nucleotide exchange factor 3 (EPAC1) (AID 1645880); details: EPAC1 Rap1B-BODIPY-GDP exchange, fluorescence; series mostly up to 115 µM; further: nearly all actives have a fitted effect of over 55% in size; further: potency means the concentration at half of the fitted maximal effect
Outline: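 Nucleotide exchange uses 100 nM EPAC1, 250 nM RAP1B-BODIPY-GDP and 50 uM GDP, with compounds in a concentration-titration series. After 5 min at room temperature, fluorescence (480 nm ex/540 nm em) is read every 5 min for 30 min. Data are normalized to control ATA and DMSO.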

[2] = target: Rap guanine nucleotide exchange factor 3 (Homo sapiens) (UniProt O95398); assay: Confirmatory qHTS for agonist of cAMP-regulated guanine nucleotide exchange factor 3 (EPAC1) (AID 1645881); details: EPAC1 Rap1B BODIPY-GDP exchange fluorescence; series mostly up to 154 µM; further: nearly all actives have a fitted effect of over 75% in size; further: potency means the concentration at half of the fitted maximal effect;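 on activation: EPAC1 catalysed release of BODIPY-GDP from Rap1B seen as fluorescence loss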
[3] = target: Rap guanine nucleotide exchange factor 4 (Homo sapiens) (UniProt Q8WZA2); assay: Confirmatory qHTS for agonist of cAMP-regulated guanine nucleotide exchange factor 4 (EPAC2) (AID 1645884); details: EPAC2 GEF activity, Rap1B-BODIPY-GDP fluorescence; series mostly up to 154 µM;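 further: nucleotide exchange releases bodipy-GDP from Rap1 and this lowers its fluorescence; nearly all actives have a fitted effect of over 65% in size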; further: potency means the concentration at half of the fitted maximal effect
[4] = target: Rap guanine nucleotide exchange factor 4 (Homo sapiens) (UniProt Q8WZA2); assay: Confirmatory qHTS for antagonist of cAMP-regulated guanine nucleotide exchange factor 4 (EPAC2) (AID 1645885); details: EPAC2 Rap1B-BODIPY-GDP exchange fluorescence, biochemical; series mostly up to 12.7 µM; further: nearly all actives have a fitted effect of over 25% in size; further: potency means the concentration at half of the fitted maximal effect
[5] = target: Rap guanine nucleotide exchange factor 3 (Homo sapiens) (UniProt O95398); assay: Counterscreen qHTS for antagonist of cAMP-regulated guanine nucleotide exchange factor 3 (EPAC1) (AID 1645888); details: Rap1B-BODIPY-GDP nucleotide exchange, fluorescence; series mostly up to 154 µM;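 further: fluorescence loss as bound BODIPY-GDP is released from Rap1B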
Outline: (§1)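 Measured: fluorescence of BODIPY-GDP bound to Rap1B, which falls as exchange proceeds. Conditions include 50 uM competing GDP, 5 and 30 min reads, and a later cAMP challenge for antagonist detection.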

[6] = target: Rap guanine nucleotide exchange factor 3 (Homo sapiens) (UniProt O95398); assay: Counterscreen qHTS for agonist of cAMP-regulated guanine nucleotide exchange factor 3 (EPAC1) (AID 1645889); details: EPAC1 Rap1B-BODIPY-GDP exchange, fluorescence; series mostly up to 154 µM; further: nearly all actives have a fitted effect of over 40% in size; further: potency means the concentration at half of the fitted maximal effect
Outline: as §1

Sequence of Rap guanine nucleotide exchange factor 4 (Homo sapiens) (Q8WZA2 whole entry, looked up): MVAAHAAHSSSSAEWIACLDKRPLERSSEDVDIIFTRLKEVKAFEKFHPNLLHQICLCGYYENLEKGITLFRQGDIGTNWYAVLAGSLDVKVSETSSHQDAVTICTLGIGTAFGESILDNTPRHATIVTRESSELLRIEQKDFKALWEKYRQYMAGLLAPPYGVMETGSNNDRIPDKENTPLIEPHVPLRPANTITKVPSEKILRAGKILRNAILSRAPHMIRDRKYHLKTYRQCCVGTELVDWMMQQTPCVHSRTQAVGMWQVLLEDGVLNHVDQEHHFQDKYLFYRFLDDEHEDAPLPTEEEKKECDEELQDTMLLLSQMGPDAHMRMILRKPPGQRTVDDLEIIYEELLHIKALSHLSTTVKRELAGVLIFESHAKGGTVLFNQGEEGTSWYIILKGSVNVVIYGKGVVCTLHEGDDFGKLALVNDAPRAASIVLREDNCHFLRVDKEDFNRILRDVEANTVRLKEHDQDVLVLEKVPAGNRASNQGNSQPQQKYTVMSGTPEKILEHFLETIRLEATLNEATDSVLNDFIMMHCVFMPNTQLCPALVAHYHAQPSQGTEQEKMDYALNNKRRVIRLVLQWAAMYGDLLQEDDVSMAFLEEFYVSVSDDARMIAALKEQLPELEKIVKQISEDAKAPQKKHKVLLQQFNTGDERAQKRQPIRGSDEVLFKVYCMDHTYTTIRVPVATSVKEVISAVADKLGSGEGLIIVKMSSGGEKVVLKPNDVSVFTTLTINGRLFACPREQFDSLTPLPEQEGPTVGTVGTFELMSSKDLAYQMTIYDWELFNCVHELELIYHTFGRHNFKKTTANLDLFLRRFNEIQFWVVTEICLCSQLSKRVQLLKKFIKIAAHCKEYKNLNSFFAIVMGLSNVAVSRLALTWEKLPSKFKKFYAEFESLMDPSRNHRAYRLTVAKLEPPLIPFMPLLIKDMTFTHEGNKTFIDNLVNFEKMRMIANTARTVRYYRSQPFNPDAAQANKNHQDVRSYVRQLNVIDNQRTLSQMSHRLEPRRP
Sequence of Rap guanine nucleotide exchange factor 3 (Homo sapiens) (O95398 whole entry, looked up): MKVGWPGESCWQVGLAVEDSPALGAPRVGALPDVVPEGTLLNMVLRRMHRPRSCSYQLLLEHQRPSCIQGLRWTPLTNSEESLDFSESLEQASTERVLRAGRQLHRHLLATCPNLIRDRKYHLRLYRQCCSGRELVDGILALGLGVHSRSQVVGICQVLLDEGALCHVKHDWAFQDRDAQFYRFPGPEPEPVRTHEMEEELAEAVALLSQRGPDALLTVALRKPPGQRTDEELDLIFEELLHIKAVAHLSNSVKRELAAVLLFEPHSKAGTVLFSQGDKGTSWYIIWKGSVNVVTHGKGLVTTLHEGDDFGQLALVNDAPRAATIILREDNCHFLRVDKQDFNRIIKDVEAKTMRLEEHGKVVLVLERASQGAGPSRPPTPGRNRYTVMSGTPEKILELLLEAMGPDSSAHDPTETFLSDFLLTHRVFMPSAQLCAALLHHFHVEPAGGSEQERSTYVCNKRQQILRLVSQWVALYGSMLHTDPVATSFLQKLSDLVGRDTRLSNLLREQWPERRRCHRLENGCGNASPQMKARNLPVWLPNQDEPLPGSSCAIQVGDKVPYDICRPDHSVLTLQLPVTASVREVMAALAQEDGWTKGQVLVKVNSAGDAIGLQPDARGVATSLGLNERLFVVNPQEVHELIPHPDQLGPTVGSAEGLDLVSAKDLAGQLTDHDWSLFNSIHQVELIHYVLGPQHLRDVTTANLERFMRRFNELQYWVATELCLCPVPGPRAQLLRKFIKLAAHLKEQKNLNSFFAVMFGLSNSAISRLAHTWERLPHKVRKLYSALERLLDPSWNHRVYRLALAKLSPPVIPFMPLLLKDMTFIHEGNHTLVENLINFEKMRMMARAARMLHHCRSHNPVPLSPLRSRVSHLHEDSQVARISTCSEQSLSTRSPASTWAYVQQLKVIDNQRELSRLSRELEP

Compound	Potency [1]	Potency [2]	activation [3]	Potency [4]	activity change, negative = inhibition [5]	activation [6]	Potency [3]	Potency [5]	Potency [6]
COc1cccc(C(NC(C)=O)c2nc(-c3csc4ccccc34)cs2)c1 (stereo not given)	inactive	inactive	1.45% [at 17.1 µM, percent relative to cAMP agonist control]	inactive	-22.7% [at 30.8 µM]	29.4% [at 30.8 µM]	–	–	–
CC1CCc2c(sc(NC(=O)Cc3ccccc3)c2C(=O)Nc2ccc(Cl)cc2)C1 (stereo not given)	inactive	inactive	–	inactive	–	–	inactive	inactive	inactive
CCN1/C(=C/C(C)=C/c2sc3ccccc3[n+]2CC)Sc2ccccc21	50.1 µM (active)	inactive	8.04% [at 17.1 µM, percent relative to cAMP agonist control]	inactive	12.4% [at 30.8 µM]	12.5% [at 30.8 µM]	–	–	–
CCCCN1C(=O)/C(=C/C=C2\Oc3ccccc3N2CC)SC1=S	inactive	112 µM (active)	–	inactive	–	–	100 µM (active)	inactive	1.78 µM (active)
COc1ccc(OCC(=O)Nc2ccccc2N2CCCCC2)cc1	inactive	inactive	-5.15% [at 17.1 µM, percent relative to cAMP agonist control]	inactive	-4.31% [at 30.8 µM]	2.16% [at 30.8 µM]	–	–	–
NN=C1c2ccccc2C(=O)C1C(=O)C(c1ccccc1)c1ccccc1 (stereo not given)	42.6 µM (active)	inactive	–	inactive	–	–	inactive	inactive	inactive
S=C(Nc1cccc2ccccc12)NC1CCCCC1	inactive	inactive	0.103% [at 17.1 µM, percent relative to cAMP agonist control]	inactive	5.07% [at 30.8 µM]	5.1% [at 30.8 µM]	–	–	–
COc1cc(OC)c(CNC2CCCCCC2)cc1Br	inactive	inactive	–	inactive	–	–	inactive	inactive	inactive
N#Cc1c(-c2ccccc2)nc(SCc2cccc(Cl)c2)[nH]c1=O	67.5 µM (active)	inactive	–	37.9 µM (active)	–	–	inactive	inactive	inactive
Cc1cc(-c2csc(N)n2)c(C)n1CCC(C)C	inactive	inactive	–	inactive	–	–	inactive	inactive	inactive
CC1C/C(=C/c2cccn2C)C(=O)/C(=C/c2cccn2C)C1 (stereo not given)	16.9 µM (active)	inactive	–	inactive	–	–	inactive	inactive	79.4 µM (active)
CCCCn1c(N)c(N(CC(C)C)C(=O)C2CCN(S(=O)(=O)c3ccc(C)c(C)c3)CC2)c(=O)[nH]c1=O	inactive	inactive	–	inactive	–	–	inactive	inactive	inactive
COc1cc(/C=C2\SC(=O)N(c3ccccc3Cl)C2=O)cc([N+](=O)[O-])c1O	47.8 µM (active)	inactive	–	42.6 µM (active)	–	–	inactive	inactive	inactive
COc1cc2ccccc2cc1C(=O)N1CCc2ccccc21	inactive	inactive	–	7.57 µM (active)	–	–	inactive	inactive	inactive
Cc1ccc(NC(=O)CSc2ncn[nH]2)cc1C	inactive	inactive	–	inactive	–	–	inactive	inactive	inactive
Nc1nc(NCC(=O)O)nc(NCc2ccccc2)c1[N+](=O)[O-]	inactive	inactive	–	inactive	–	–	inactive	inactive	inactive
O=C(COC(=O)c1c2c(nc3ccccc13)/C(=C/c1ccco1)CC2)NC1CCCC1	30.1 µM (active)	inactive	–	inactive	–	–	inactive	inactive	inactive
O=C(O)CN1C(=O)/C(=C\c2cccc(OCc3ccc(Cl)cc3Cl)c2)SC1=S	44.7 µM (active)	inactive	19.7% [at 17.1 µM, percent relative to cAMP agonist control]	0.301 µM (active)	-5.98% [at 30.8 µM]	8.88% [at 30.8 µM]	–	–	–
C=CCOc1ccc(/C=C2\SC(=S)N(NS(=O)(=O)c3ccc(C)cc3)C2=O)cc1	21.3 µM (active)	inactive	–	inactive	–	–	inactive	inactive	inactive
C=CCn1c(O)c(N=NC(=O)CNC(=O)/C=C/c2ccc(OC)cc2)c2ccccc21	inactive	inactive	–	inactive	–	–	inactive	inactive	inactive

Compound	Potency [1]	Potency [2]	activation [3]	Potency [4]	activity change, negative = inhibition [5]	activation [6]	Potency [3]	Potency [5]	Potency [6]
Cc1cccc(NC(=O)c2c(NC(=O)C(F)(F)F)sc3c2CCCCC3)c1	42.6 µM (active)	inactive	–	inactive	–	–	inactive	inactive	inactive
Oc1ccc(NCc2ccccc2OCc2ccccc2)cc1	inactive	inactive	–	inactive	–	20.2% [at 30.8 µM]	inactive	inactive	–
O=C(O)CN1C(=O)/C(=C\c2cccc(OCc3ccc(Cl)cc3)c2)SC1=S	75.7 µM (active)	inactive	–	inactive	–	–	inactive	inactive	inactive
Brc1ccc(-c2csc(-c3c[nH]c4ccccc34)n2)cc1	inactive	inactive	6.69% [at 17.1 µM, percent relative to cAMP agonist control]	inactive	3.69% [at 30.8 µM]	15.5% [at 30.8 µM]	–	–	–
Cn1c(Cc2cccs2)nnc1SCc1nc2ccccc2[nH]1	inactive	inactive	2.48% [at 17.1 µM, percent relative to cAMP agonist control]	inactive	-1.2% [at 30.8 µM]	30.7% [at 30.8 µM]	–	–	–
Nc1c(C(=O)c2ccccc2)sc2nsc(SCCN3CCOCC3)c12	inactive	inactive	–	inactive	–	–	inactive	inactive	inactive
COc1ccc(OC)c(NC(=O)Cc2c(C(=O)O)n(C)c3ccc(C)cc23)c1	inactive	inactive	–	inactive	–	–	inactive	inactive	inactive
CC(C)(C)c1nc(-c2ccccc2)nc2c1OCCC2	inactive	inactive	–	inactive	–	–	inactive	inactive	inactive
CCOC(=O)N(C)c1c(CC)nc2c(OCc3ccc(OC(F)F)cc3)cccn12	inactive	inactive	–	inactive	–	–	inactive	inactive	inactive
CC(C)(C(=O)N1CCC1(C)C(=O)NS(=O)(=O)c1ccccc1Cl)c1ccccc1 (stereo not given)	inactive	inactive	3.96% [at 17.1 µM, percent relative to cAMP agonist control]	inactive	0.723% [at 30.8 µM]	1.99% [at 30.8 µM]	–	–	–
COc1ccc(N(C)C(=O)CC2(CC(=O)O)CCCCC2)cc1	inactive	inactive	8.49% [at 17.1 µM, percent relative to cAMP agonist control]	inactive	1.07% [at 30.8 µM]	2.37% [at 30.8 µM]	–	–	–
CC(NC(=O)c1cc(S(=O)(=O)N2CCOCC2)ccc1N1CCCC1)c1ccc(Cl)c(Cl)c1 (stereo not given)	inactive	inactive	–	inactive	–	–	inactive	inactive	inactive
CC1CCCCC1Nc1nc2ccc(Cl)cc2n2cnnc12 (stereo not given)	inactive	inactive	–	inactive	–	–	inactive	inactive	inactive
N#Cc1c(/N=C/c2ccco2)sc2c1CCC2	inactive	inactive	2.45% [at 17.1 µM, percent relative to cAMP agonist control]	inactive	0.743% [at 30.8 µM]	7.28% [at 30.8 µM]	–	–	–
COc1cc(C2c3c(oc4ccccc4c3=O)C(=O)N2c2nc(C)c(C)s2)ccc1O (stereo not given)	inactive	inactive	–	inactive	–	–	inactive	inactive	inactive
CCOc1ccc(-n2c(SCC(=O)Nc3ccccc3OC)nc3c(oc4ccccc43)c2=O)cc1	inactive	inactive	–	inactive	–	–	inactive	inactive	inactive
Cn1cc([C@]2(O)C(=O)Nc3ccccc32)c2ccccc21	inactive	inactive	0.506% [at 17.1 µM, percent relative to cAMP agonist control]	inactive	-2.77% [at 30.8 µM]	2.4% [at 30.8 µM]	–	–	–
N#Cc1cc(C(=O)c2cc(F)ccc2O)cn(-c2nccs2)c1=O	inactive	100 µM (active)	–	inactive	–	–	112 µM (active)	inactive	39.8 µM (active)
COC(=O)c1ccc(NC(=O)CCOc2ccccc2)cc1	inactive	inactive	–	inactive	–	–	inactive	inactive	inactive
COc1ccc(C(=O)Nc2cc(OC)c(Cl)cc2OC)cc1	inactive	inactive	4.3% [at 17.1 µM, percent relative to cAMP agonist control]	inactive	-12.1% [at 30.8 µM]	10.3% [at 30.8 µM]	–	–	–
